# Source: PMC11062922 (Nature Chemical Biology, 2023)
# Where two headings read alike, the source gives them in different places.
# Experiments:
# Design in all cases: species or system human, MV4-11 + K-562 + COLO205 + SK-N-BE2 + OVCAR-8
# ADCK1 = conditions: read-out: apparent Kd, n = 1
# ATM = conditions: read-out: apparent Kd; compound concentrations: 100 nM and 1000 nM (sheet 'Samples'), CATDS: 0.154535696206207; n = 1
# CDC42BPG = conditions: read-out: apparent Kd; compound concentrations: 100 nM and 1000 nM (sheet 'Samples'), CATDS: 7.3873319351317801E-2; n = 1
# CDKL5 = conditions: read-out: apparent Kd; compound concentrations: 100 nM and 1000 nM (sheet 'Samples'), CATDS: 0.103192047261391; n = 1
# CLK1 = conditions: read-out: apparent Kd, n = 1
# CLK2 = conditions: read-out: apparent Kd; compound concentrations: 100 nM and 1000 nM (sheet 'Samples'), CATDS: 0.42234286586488101; n = 1
# CLK4 = conditions: read-out: apparent Kd, n = 1
# PIK3CD = conditions: read-out: apparent Kd; compound concentrations: 100 nM and 1000 nM (sheet 'Samples'), CATDS: 0.16747258598029099; n = 1
# PRKAG2 = conditions: read-out: apparent Kd; compound concentrations: 100 nM and 1000 nM (sheet 'Samples'), CATDS: 7.6138264702913502E-2; n = 1
# ADCK3 = conditions: read-out: apparent Kd, n = 1
# AKT1 = conditions: read-out: apparent Kd; compound concentrations:100 nM and 1000 nM (sheet 'Samples'); n = 1
# ATR = conditions: read-out: apparent Kd; compound concentrations:100 nM and 1000 nM (sheet 'Samples'); n = 1
# AURKA = conditions: read-out: apparent Kd; compound concentrations:100 nM and 1000 nM (sheet 'Samples'); n = 1
# BTK = conditions: read-out: apparent Kd; compound concentrations:100 nM and 1000 nM (sheet 'Samples'); n = 1
# CDK9 = conditions: read-out: apparent Kd; compound concentrations:100 nM and 1000 nM (sheet 'Samples'); n = 1
# CSNK1A1 = conditions: read-out: apparent Kd; compound concentrations:100 nM and 1000 nM (sheet 'Samples'); n = 1
# CSNK1E = conditions: read-out: apparent Kd; compound concentrations:100 nM and 1000 nM (sheet 'Samples'); n = 1
# CSNK1G1 = conditions: read-out: apparent Kd; compound concentrations:100 nM and 1000 nM (sheet 'Samples'); n = 1
# CSNK1G3 = conditions: read-out: apparent Kd; compound concentrations:100 nM and 1000 nM (sheet 'Samples'); n = 1
# DDX3X;DDX3Y = conditions: read-out: apparent Kd; compound concentrations:100 nM and 1000 nM (sheet 'Samples'); n = 1
# EPHB3 = conditions: read-out: apparent Kd; compound concentrations:100 nM and 1000 nM (sheet 'Samples'); n = 1
# GRK6 = conditions: read-out: apparent Kd; compound concentrations:100 nM and 1000 nM (sheet 'Samples'); n = 1
# HSP90B1 = conditions: read-out: apparent Kd; compound concentrations:100 nM and 1000 nM (sheet 'Samples'); n = 1
# LYN = conditions: read-out: apparent Kd; compound concentrations:100 nM and 1000 nM (sheet 'Samples'); n = 1
# MAP2K1 = conditions: read-out: apparent Kd; compound concentrations:100 nM and 1000 nM (sheet 'Samples'); n = 1
# MAP2K2 = conditions: read-out: apparent Kd; compound concentrations:100 nM and 1000 nM (sheet 'Samples'); n = 1
# MAPK1 = conditions: read-out: apparent Kd; compound concentrations:100 nM and 1000 nM (sheet 'Samples'); n = 1
# MAPK3 = conditions: read-out: apparent Kd; compound concentrations:100 nM and 1000 nM (sheet 'Samples'); n = 1
# MCM5 = conditions: read-out: apparent Kd; compound concentrations:100 nM and 1000 nM (sheet 'Samples'); n = 1
# MET = conditions: read-out: apparent Kd; compound concentrations:100 nM and 1000 nM (sheet 'Samples'); n = 1
# OPA1 = conditions: read-out: apparent Kd; compound concentrations:100 nM and 1000 nM (sheet 'Samples'); n = 1
# PHKG2 = conditions: read-out: apparent Kd; compound concentrations:100 nM and 1000 nM (sheet 'Samples'); n = 1
# PI4KA = conditions: read-out: apparent Kd; compound concentrations:100 nM and 1000 nM (sheet 'Samples'); n = 1
# PI4KB = conditions: read-out: apparent Kd; compound concentrations:100 nM and 1000 nM (sheet 'Samples'); n = 1
# PIK3CA = conditions: read-out: apparent Kd; compound concentrations:100 nM and 1000 nM (sheet 'Samples'); n = 1
# PIK3CB = conditions: read-out: apparent Kd; compound concentrations:100 nM and 1000 nM (sheet 'Samples'); n = 1
# PIM1 = conditions: read-out: apparent Kd; compound concentrations:100 nM and 1000 nM (sheet 'Samples'); n = 1
# PIM3 = conditions: read-out: apparent Kd; compound concentrations:100 nM and 1000 nM (sheet 'Samples'); n = 1
# PRKACA = conditions: read-out: apparent Kd; compound concentrations:100 nM and 1000 nM (sheet 'Samples'); n = 1
# PRKDC = conditions: read-out: apparent Kd; compound concentrations:100 nM and 1000 nM (sheet 'Samples'); n = 1
# RAB14 = conditions: read-out: apparent Kd; compound concentrations:100 nM and 1000 nM (sheet 'Samples'); n = 1
# RAB5C = conditions: read-out: apparent Kd; compound concentrations:100 nM and 1000 nM (sheet 'Samples'); n = 1
# RPS6KA3 = conditions: read-out: apparent Kd; compound concentrations:100 nM and 1000 nM (sheet 'Samples'); n = 1
# RPS6KA6 = conditions: read-out: apparent Kd; compound concentrations:100 nM and 1000 nM (sheet 'Samples'); n = 1
# SKIV2L2 = conditions: read-out: apparent Kd; compound concentrations:100 nM and 1000 nM (sheet 'Samples'); n = 1
# SLC25A5 = conditions: read-out: apparent Kd; compound concentrations:100 nM and 1000 nM (sheet 'Samples'); n = 1
# T10 = tested on: T1, T10; conditions: read-out: apparent Kd; compound concentrations:100 nM and 1000 nM (sheet 'Samples'); n = 1
# T1 construct: gene NAT10
# TBK1 = conditions: read-out: apparent Kd; compound concentrations:100 nM and 1000 nM (sheet 'Samples'); n = 1
# TEC = conditions: read-out: apparent Kd; compound concentrations:100 nM and 1000 nM (sheet 'Samples'); n = 1
# ULK3 = conditions: read-out: apparent Kd; compound concentrations:100 nM and 1000 nM (sheet 'Samples'); n = 1
# VDAC3 = conditions: read-out: apparent Kd; compound concentrations:100 nM and 1000 nM (sheet 'Samples'); n = 1
# [1] = compound concentrations:100 nM and 1000 nM (sheet 'Samples')
compound,measurement,setting,value
CCOc1ccc2c(-c3ccnc(Nc4cccc(C(F)(F)F)c4)n3)cnn2n1 [GW811761X],potency estimated from few doses,"ADCK1; compound concentrations: 100 nM and 1000 nM (sheet 'Samples'), CATDS: 8.5431360664487602E-2",1140 nM
same,potency estimated from few doses,ATM,257 nM
same,potency estimated from few doses,CDC42BPG,2020 nM
same,potency estimated from few doses,CDKL5,644 nM
same,potency estimated from few doses,"CLK1; compound concentrations: 100 nM and 1000 nM (sheet 'Samples'), CATDS: 0.10181470937503199",667 nM
same,potency estimated from few doses,CLK2,49.8 nM
same,potency estimated from few doses,"CLK4; compound concentrations: 100 nM and 1000 nM (sheet 'Samples'), CATDS: 0.12045713212899201",438 nM
same,potency estimated from few doses,PIK3CD,220 nM
same,potency estimated from few doses,PRKAG2,1760 nM
Nc1nc(-c2ccc3c(N)n[nH]c3c2)cc(N2CCC[C@@H](C(=O)Nc3ccccc3)C2)n1.Nc1nc(-c2ccc3c(N)n[nH]c3c2)cc(N2CCC[C@@H](C(=O)Nc3ccccc3)C2)n1.O=C(O)C(F)(F)F.O=C(O)C(F)(F)F [GSK2288359A],potency estimated from few doses,ADCK3; [1],1100 nM
O=C(Nc1cccc(-c2nn3ncccc3c2-c2ccnc(Nc3cccc(C(F)(F)F)c3)n2)c1)c1c(F)cccc1F [GSK299495A],potency estimated from few doses,"ADCK3; compound concentrations: 100 nM and 1000 nM (sheet 'Samples'), CATDS: 1",233 nM
Cc1cnc(Nc2ccc(F)cc2Cl)nc1-c1c[nH]c(C(=O)N[C@H](CO)c2cccc(Cl)c2)c1 [Vertex11e],potency estimated from few doses,ADCK1; [1],1210 nM
same,potency estimated from few doses,AKT1,1200 nM
same,potency estimated from few doses,ATR,890 nM
same,potency estimated from few doses,AURKA,745 nM
same,potency estimated from few doses,BTK,880 nM
same,potency estimated from few doses,CDK9,1810 nM
same,potency estimated from few doses,CLK1; [1],1150 nM
same,potency estimated from few doses,CLK4; [1],1250 nM
same,potency estimated from few doses,CSNK1A1,969 nM
same,potency estimated from few doses,CSNK1E,1220 nM
same,potency estimated from few doses,CSNK1G1,2060 nM
same,potency estimated from few doses,CSNK1G3,1230 nM
same,potency estimated from few doses,DDX3X;DDX3Y,1220 nM
same,potency estimated from few doses,EPHB3,2330 nM
same,potency estimated from few doses,GRK6,1290 nM
same,potency estimated from few doses,HSP90B1,1070 nM
same,potency estimated from few doses,LYN,1320 nM
same,potency estimated from few doses,MAP2K1,1350 nM
same,potency estimated from few doses,MAP2K2,1430 nM
same,potency estimated from few doses,MAPK1,44.9 nM
same,potency estimated from few doses,MAPK3,77.8 nM
same,potency estimated from few doses,MCM5,1270 nM
same,potency estimated from few doses,MET,2320 nM
same,potency estimated from few doses,OPA1,802 nM
same,potency estimated from few doses,PHKG2,2480 nM
same,potency estimated from few doses,PI4KA,1380 nM
same,potency estimated from few doses,PI4KB,59.2 nM
same,potency estimated from few doses,PIK3CA,142 nM
same,potency estimated from few doses,PIK3CB,851 nM
same,potency estimated from few doses,PIM1,939 nM
same,potency estimated from few doses,PIM3,340 nM
same,potency estimated from few doses,PRKACA,1860 nM
same,potency estimated from few doses,PRKDC,723 nM
same,potency estimated from few doses,RAB14,655 nM
same,potency estimated from few doses,RAB5C,1330 nM
same,potency estimated from few doses,RPS6KA3,1540 nM
same,potency estimated from few doses,RPS6KA6,628 nM
same,potency estimated from few doses,SKIV2L2,1590 nM
same,potency estimated from few doses,SLC25A5,1450 nM
same,potency estimated from few doses,T10,952 nM
same,potency estimated from few doses,TBK1,1290 nM
same,potency estimated from few doses,TEC,1320 nM
same,potency estimated from few doses,ULK3,1530 nM
same,potency estimated from few doses,VDAC3,1380 nM
